Laboratory results from the supplement of paper PMC10981050.
Where “and” joins values, the source holds several entries; their conditions need not be identical. Equal entries are not always repeated. Structures can show the parent of a compound that is named as a salt.

Legend:
Test in all cases: cell viability relative to vehicle control; higher = less cytotoxic
Details in all cases: 10 µM
K562 = tested on: K562
How it was run: (§1)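 CRISPR-edited SRSF2 P95 mutant and isogenic wild-type clones of four leukaemia lines were screened against Selleck bioactive, kinase and epigenetic probe libraries, with identity-inconsistent compounds removed. Compounds were acoustically dispensed into 384-well plates at a single 10 µM dose, with 2000 cells in 50 µL medium per well. After 48 h, supernatant was removed and CellTiter-Glo luminescence was read. Viability was expressed as percent of the on-plate DMSO vehicle control, analysed in Genedata Screener.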

MARIMO = tested on: MARIMO
How it was run: as §1

MOLM14 = tested on: MOLM14
How it was run: as §1

OCI-AML2 = tested on: OCI-AML2
How it was run: as §1

## COc1cc(CO)ccc1O [Vanillyl Alcohol]
K562; SRSF2 genotype: SRSF2 P95H/wt
  cell viability: 97.3% and 89.7%
K562; SRSF2 genotype: SRSF2 wt/wt
  cell viability: 88.8%
MARIMO; SRSF2 genotype: SRSF2 P95H/wt
  cell viability: 94.9%
MARIMO; SRSF2 genotype: SRSF2 wt/wt
  cell viability: 100%
MOLM14; SRSF2 genotype: SRSF2 P95H/wt
  cell viability: 92.1%
MOLM14; SRSF2 genotype: SRSF2 wt/wt
  cell viability: 95.9%
OCI-AML2; SRSF2 genotype: P95H/wt
  cell viability: 92.4%
OCI-AML2; SRSF2 genotype: wt/wt
  cell viability: 91.7%

## O=C(c1ccc(Cl)cc1Cl)n1nnc2ccccc21
K562; SRSF2 genotype: SRSF2 P95H/wt
  cell viability: 54.8% and 62.1%
K562; SRSF2 genotype: SRSF2 wt/wt
  cell viability: 70.3%
MARIMO; SRSF2 genotype: SRSF2 P95H/wt
  cell viability: 48.4%
MARIMO; SRSF2 genotype: SRSF2 wt/wt
  cell viability: 46.2%
MOLM14; SRSF2 genotype: SRSF2 P95H/wt
  cell viability: 59.3%
MOLM14; SRSF2 genotype: SRSF2 wt/wt
  cell viability: 49.6%
OCI-AML2; SRSF2 genotype: P95H/wt
  cell viability: 37.9%
OCI-AML2; SRSF2 genotype: wt/wt
  cell viability: 29.3%

## O=c1[nH]cc(F)c(=O)[nH]1 [Adrucil (Fluorouracil)]
K562; SRSF2 genotype: SRSF2 P95H/wt
  cell viability: 92.3% and 90%
K562; SRSF2 genotype: SRSF2 wt/wt
  cell viability: 74.5%
MARIMO; SRSF2 genotype: SRSF2 P95H/wt
  cell viability: 68.5%
MARIMO; SRSF2 genotype: SRSF2 wt/wt
  cell viability: 67.4%
MOLM14; SRSF2 genotype: SRSF2 P95H/wt
  cell viability: 37.5%
MOLM14; SRSF2 genotype: SRSF2 wt/wt
  cell viability: 26.1%
OCI-AML2; SRSF2 genotype: P95H/wt
  cell viability: 49.1%
OCI-AML2; SRSF2 genotype: wt/wt
  cell viability: 55.1%

## O=C1NC(=O)C(c2cnc3ccccn23)=C1c1cn2c3c(cc(F)cc13)CN(C(=O)N1CCCCC1)CC2
K562; SRSF2 genotype: SRSF2 P95H/wt
  cell viability: 56.1% and 43.4%
K562; SRSF2 genotype: SRSF2 wt/wt
  cell viability: 71.5%
MARIMO; SRSF2 genotype: SRSF2 P95H/wt
  cell viability: 94.4%
MARIMO; SRSF2 genotype: SRSF2 wt/wt
  cell viability: 103%
MOLM14; SRSF2 genotype: SRSF2 P95H/wt
  cell viability: 86.8%
MOLM14; SRSF2 genotype: SRSF2 wt/wt
  cell viability: 79.5%
OCI-AML2; SRSF2 genotype: P95H/wt
  cell viability: 118%
OCI-AML2; SRSF2 genotype: wt/wt
  cell viability: 119%

## CCN1CC(CCN2CCOCC2)C(c2ccccc2)(c2ccccc2)C1=O (stereo not drawn) [Doxapram HCl]
K562; SRSF2 genotype: SRSF2 P95H/wt
  cell viability: 104% and 111%
K562; SRSF2 genotype: SRSF2 wt/wt
  cell viability: 112%
MARIMO; SRSF2 genotype: SRSF2 P95H/wt
  cell viability: 112%
MARIMO; SRSF2 genotype: SRSF2 wt/wt
  cell viability: 111%
MOLM14; SRSF2 genotype: SRSF2 P95H/wt
  cell viability: 104%
MOLM14; SRSF2 genotype: SRSF2 wt/wt
  cell viability: 109%
OCI-AML2; SRSF2 genotype: P95H/wt
  cell viability: 111%
OCI-AML2; SRSF2 genotype: wt/wt
  cell viability: 95.4%

## C/C=C1\[C@H]2C=C(C)C[C@]1(N)c1ccc(=O)[nH]c1C2 [(-)-Huperzine A (HupA)]
K562; SRSF2 genotype: SRSF2 P95H/wt
  cell viability: 105% and 103%
K562; SRSF2 genotype: SRSF2 wt/wt
  cell viability: 108%
MARIMO; SRSF2 genotype: SRSF2 P95H/wt
  cell viability: 103%
MARIMO; SRSF2 genotype: SRSF2 wt/wt
  cell viability: 103%
MOLM14; SRSF2 genotype: SRSF2 P95H/wt
  cell viability: 115%
MOLM14; SRSF2 genotype: SRSF2 wt/wt
  cell viability: 110%
OCI-AML2; SRSF2 genotype: P95H/wt
  cell viability: 109%
OCI-AML2; SRSF2 genotype: wt/wt
  cell viability: 103%

## O=[N+]([O-])c1ccc(Sc2cccc[n+]2[O-])c2nonc12
K562; SRSF2 genotype: SRSF2 P95H/wt
  cell viability: 0.23% and 0.26%
K562; SRSF2 genotype: SRSF2 wt/wt
  cell viability: 0.23%
MARIMO; SRSF2 genotype: SRSF2 P95H/wt
  cell viability: 0.65%
MARIMO; SRSF2 genotype: SRSF2 wt/wt
  cell viability: 0.24%
MOLM14; SRSF2 genotype: SRSF2 P95H/wt
  cell viability: 0.22%
MOLM14; SRSF2 genotype: SRSF2 wt/wt
  cell viability: 0.25%
OCI-AML2; SRSF2 genotype: P95H/wt
  cell viability: 0.28%
OCI-AML2; SRSF2 genotype: wt/wt
  cell viability: 0.27%

## CN(C)Cc1cccc(N=C(c2ccccc2)c2c(O)[nH]c3cc(C(=O)N(C)C)ccc23)c1
K562; SRSF2 genotype: SRSF2 P95H/wt
  cell viability: 88.8% and 90.6%
K562; SRSF2 genotype: SRSF2 wt/wt
  cell viability: 79.6%
MARIMO; SRSF2 genotype: SRSF2 P95H/wt
  cell viability: 60.9%
MARIMO; SRSF2 genotype: SRSF2 wt/wt
  cell viability: 63.4%
MOLM14; SRSF2 genotype: SRSF2 P95H/wt
  cell viability: 38.4%
MOLM14; SRSF2 genotype: SRSF2 wt/wt
  cell viability: 31.6%
OCI-AML2; SRSF2 genotype: P95H/wt
  cell viability: 38.5%
OCI-AML2; SRSF2 genotype: wt/wt
  cell viability: 36.2%

## COC(=O)c1ccc2c(c1)[nH]c1ncnc(NCCCN3CCCCC3)c12
K562; SRSF2 genotype: SRSF2 P95H/wt
  cell viability: 78.5% and 68.9%
K562; SRSF2 genotype: SRSF2 wt/wt
  cell viability: 73.5%
MARIMO; SRSF2 genotype: SRSF2 P95H/wt
  cell viability: 49.9%
MARIMO; SRSF2 genotype: SRSF2 wt/wt
  cell viability: 49%
MOLM14; SRSF2 genotype: SRSF2 P95H/wt
  cell viability: 23.7%
MOLM14; SRSF2 genotype: SRSF2 wt/wt
  cell viability: 15.7%
OCI-AML2; SRSF2 genotype: P95H/wt
  cell viability: 24.2%
OCI-AML2; SRSF2 genotype: wt/wt
  cell viability: 31%

## COc1ccc(C[C@@H]2c3cc(Oc4cc(C[C@@H]5c6cc(O)c(OC)cc6CCN5C)ccc4O)c(OC)cc3CCN2C)cc1 [Isoliensinine]
K562; SRSF2 genotype: SRSF2 P95H/wt
  cell viability: 50.4% and 50.8%
K562; SRSF2 genotype: SRSF2 wt/wt
  cell viability: 61.2%
MARIMO; SRSF2 genotype: SRSF2 P95H/wt
  cell viability: 10.2%
MARIMO; SRSF2 genotype: SRSF2 wt/wt
  cell viability: 16.6%
MOLM14; SRSF2 genotype: SRSF2 P95H/wt
  cell viability: 2.24%
MOLM14; SRSF2 genotype: SRSF2 wt/wt
  cell viability: 1.04%
OCI-AML2; SRSF2 genotype: P95H/wt
  cell viability: 0.44%
OCI-AML2; SRSF2 genotype: wt/wt
  cell viability: 0.95%

## COc1ccc(COc2ccc(Cc3cnc(N)nc3N)cc2OC)cc1
K562; SRSF2 genotype: SRSF2 P95H/wt
  cell viability: 83.8% and 84%
K562; SRSF2 genotype: SRSF2 wt/wt
  cell viability: 80%
MARIMO; SRSF2 genotype: SRSF2 P95H/wt
  cell viability: 84%
MARIMO; SRSF2 genotype: SRSF2 wt/wt
  cell viability: 92.8%
MOLM14; SRSF2 genotype: SRSF2 P95H/wt
  cell viability: 86.6%
MOLM14; SRSF2 genotype: SRSF2 wt/wt
  cell viability: 88.3%
OCI-AML2; SRSF2 genotype: P95H/wt
  cell viability: 66%
OCI-AML2; SRSF2 genotype: wt/wt
  cell viability: 70.3%
